Among all 300,000 compounds or so, about 37,000 (12%) were called active. Cut-off read from the data, not from the text of the source: active = max response mostly above about 13% (no sharp cut-off); inactive = mostly below about 14%. Shown is part of a subset that was picked to be rich in actives.
test: Cycloheximide Counterscreen for Small Molecule Inhibitors of Shiga Toxin; conditions: cell reporter, cycloheximide protein synthesis inhibition counterscreen; active compounds read high; note: read at 38.3 µM for the half of the compounds with a filed dose; 0% is about no effect

Row | SMILES | max response
1 | COc1ccc(N2C(=O)NC(NS(=O)(=O)c3ccc(Cl)cc3)(C(F)(F)F)C2=O)cc1 (configuration not stated) | -5.1% (inactive)
2 | Nc1ccccc1C(=O)NC1CCCCNC1=O (configuration not stated) | -3.17% (inactive)
3 | O=C1c2cccc3c([N+](=O)[O-])ccc(c23)C(=O)N1CC1CCCO1 (configuration not stated) | 20% (inactive)
4 | Cc1cccn2c(=O)c(C=O)c(Nc3ccc(S(N)(=O)=O)cc3)nc12 | -2.14% (inactive)
5 | N#C/C=C/N1CCN(Cc2ccc3c(c2)OCO3)CC1 | -4.02% (inactive)
6 | O=C(c1ccc(OC2CCN(C/C=C/c3ccc(F)cc3)CC2)cc1)N1CCCCC1 | -0.769% (inactive)
7 | CC(C)OCCCNC(=S)N1CCC(C(=O)c2ccc3c(c2)OCCO3)CC1 | -2.67% (inactive)
8 | CCc1ccc2[nH]c(=O)c(Cc3ccccc3)c(O)c2c1 | 0.407% (inactive)
9 | Cc1ccc(N(NC(=O)C(C)(C)O)C(=O)c2ccccc2)cc1C | -3.59% (inactive)
10 | Cc1cc(N/C=C\C(=O)c2ccc(Cl)c(Cl)c2)no1 | 11.9% (active)
11 | CCC(=O)N(CCc1ccccc1)Cc1cc2cc(C)ccc2[nH]c1=O | -3.02% (inactive)
12 | Cc1ccc(NS(=O)(=O)c2ccc3c(c2)NC(=O)CO3)cc1 | -9.63% (inactive)
13 | COc1ccc(-c2cc(C3CCN(c4ncccc4[N+](=O)[O-])CC3)[nH]n2)cc1 | -2.37% (inactive)
14 | O=C(NNC(=S)Nc1ccc(Br)cc1Cl)c1ccco1 | 43.8% (active)
15 | CCOC(=O)c1c(NC(=O)c2ccc(N3CCOCC3)c([N+](=O)[O-])c2)sc(C)c1C | 1.25% (inactive)
16 | CC(C)Sc1ncnc2c1cnn2-c1ccccc1 | 46.6% (active)
17 | O=C(c1ccc2c(c1)OCO2)N1CCOCC1 | -3.42% (inactive)
18 | Cc1ccc(CN(CC(=O)NCC2CCCO2)S(=O)(=O)c2ccc(C)cc2)cc1 (configuration not stated) | -1.68% (inactive)
19 | Cc1cccc(NC(=S)Nc2ccc3cn[nH]c3c2)c1 | 7.4% (inactive)

Row | SMILES | max response
20 | O=S(=O)(Nc1cccc(Oc2ccc(Cl)cc2)n1)c1ccc(F)cc1 | -1.16% (inactive)
21 | Cc1nn(-c2ccccc2)c(C)c1C(=O)OCC(=O)NC(=O)NC1CCCCC1 | 2.3% (inactive)
22 | CC(=O)c1ccc(OCCN2CCOCC2)cc1 | 3.75% (inactive)
23 | Cc1ccc2nc(/C(C#N)=C\c3ccc(OC(=O)c4cccs4)cc3)[nH]c2c1 | 29.1% (active)
24 | CCc1cc(C(=O)c2ccc(OC)cc2)c(NC(=O)CN2CCN(C)CC2)s1 | -1.85% (inactive)
25 | Cc1ccc(F)cc1NC(=O)N1CCCN(c2ccc(C(F)(F)F)cn2)CC1 | -0.488% (inactive)
26 | CO/N=C/c1cn(-c2ccc(Cl)cc2)nn1 | 24.4% (active)
27 | Cc1cccc(C(=O)Nc2nnc(Cc3c[nH]c4ccccc34)s2)c1 | 3.09% (inactive)
28 | COc1ccc(CCNS(=O)(=O)c2cc3c(cc2C)NC(=O)CO3)cc1OC | -0.971% (inactive)
29 | COCCNC(=S)N(CCc1c(C)[nH]c2ccc(C)cc12)Cc1cccnc1 | -0.385% (inactive)
30 | CC(C)C(=O)Nc1ccc2oc(=O)ccc2c1 | -3.4% (inactive)
31 | COc1cccc(/C=N\NC(=O)C2=NNC(=O)C2C)c1O (configuration not stated) | 32.5% (active)
32 | CCc1nc2ccccc2c(C(=O)OC2CCCCC2=O)c1C (configuration not stated) | 8.91% (inactive)
33 | COc1ccc(S(=O)(=O)Nc2ccc3c(c2)OCO3)cc1Cl | 1.12% (inactive)
34 | COC(=O)c1c(C)[nH]c(C(=O)/C=C/c2ccc(Cl)cc2)c1C | 30.8% (active)
35 | CCOc1ccc(N(CC(=O)NCCOc2ccccc2OC)S(=O)(=O)c2ccccc2)cc1 | 1.62% (inactive)
36 | CCC(C)(C)n1nnnc1C(c1ccc(OC)c(OC)c1)N1CCN(C(=O)c2ccco2)CC1 (configuration not stated) | -2.11% (inactive)
37 | Cc1ccc(C)c(NC2=NCC(=O)N2c2ccc3c(c2)OCCO3)c1 | 17.5% (active)
38 | CCc1c(C)sc(NC(=O)/C=C/c2ccc3c(c2)OCO3)c1C(=O)OC | 16.3% (inactive)

Row | SMILES | max response
39 | COc1cc2nc(Cl)nc(NCCO)c2cc1OC | -1.72% (inactive)
40 | Cc1cccc(CSc2nnc(NC(=O)CSc3nnc(C)s3)s2)c1 | 10.9% (inactive)
41 | COc1ccc(/C=C(\C#N)C(=O)NCCCn2ccnc2)cc1 | -5.64% (inactive)
42 | C/C(N)=C(/C#N)C(=O)COC(=O)c1cc(-c2ccc(C)cc2)nc2ccccc12 | 32.1% (active)
43 | CCS(=O)(=O)c1cc([N+](=O)[O-])c(Sc2ccccc2N)s1 | 52.5% (active)
44 | COc1ccc(N2CCN(S(=O)(=O)c3cc(Br)cnc3N)CC2)cc1 | -1.92% (inactive)
45 | COc1ccc(NC(=O)CN(C)C(=O)CNC(=O)C2CCCCC2)cc1 | 4.44% (inactive)
46 | COc1cc(NC(=O)C2=C(C)OCCS2)c(Cl)cc1C(=O)NCCN1CCN(C)CC1 | -6.54% (inactive)
47 | Cc1ccc2nc(S(=O)(=O)O)[nH]c2c1 | -7.91% (inactive)
48 | CCOC(=O)NNc1cc(C(F)(F)F)ccn1 | -0.89% (inactive)
49 | Cc1ccc(C(=O)NCCNS(=O)(=O)c2ccccc2)cc1 | -4.96% (inactive)
50 | CCOC(=O)C1CCCN(S(=O)(=O)c2ccc3c(c2)C(C)(C)C(=O)N3C)C1 (configuration not stated) | -2.15% (inactive)
51 | CCCn1nnc(NC(=O)COc2ccc(CC)cc2)n1 | 3.91% (inactive)
52 | CN1C2C=C(N(C(=O)c3ccc(Cl)cc3)c3ccccc3)CC1CC2 (configuration not stated) | -2.76% (inactive)
53 | CC(=O)NC1CCN(CC(=O)Nc2nccs2)CC1 | 4.21% (inactive)
54 | O=C(CSc1nnc(-c2ccccc2)o1)N1CCOCC1 | -2.26% (inactive)
55 | CC(Sc1nc2c([nH]c3ccccc32)c(=O)n1C)c1ccccc1 (configuration not stated) | -7.36% (inactive)
56 | O=C(COc1ccc(-c2ccccc2)cc1)NN=C1CCCC1 | -1.28% (inactive)
57 | O=C(CCc1ccccc1)NNc1ccc(F)cc1 | -0.637% (inactive)
